Laboratory results reported in PubChem BioAssay (NCI).
This is part of a sample that, as a whole, favours compounds with a hit. Of some 83,000 tested, about 20% had one in any assay.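 Plates (96-well) were seeded with cells, treated with compound at one concentration, and incubated for 48 hours before percent growth was determined.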 Calls of active or inactive are those of the source.

System: SW-620 colon
Test: NCI-60 one-dose screen, 48 h (100 = growth as untreated, 0 = no growth, -100 = all killed)
Details: 10 µM unless noted
Experimental: Growth inhibition of the SW-620 human tumor cell line is measured as a screen for anti-cancer activity. Cells are grown in 96 well plates and exposed to the test compound for 48 hours. Compounds are tested at a single concentration, which is 10^-5 M for most compounds. The reported endpoint is percent growth (GI% or GIPRCNT), where numbers from 0 - 100% represent growth inhibition, and numbers from -100% - 0 represent cell death. For example, a value of 40 represents 60% growth inhibition. A value of 0 means no net growth occurred over the course of the experiment. A value of -40 indicates 40% of cells at the beginning of the experiment died by the end of the experiment. A value of -100 means all cells are dead at the end of the experiment.
NCI-60 Human Tumor Cell Lines Screen was performed using the standard one-dose NCI protocol, which is described in more detail at https://dtp.cancer.gov/discovery_development/nci-60/default.htm.
Compounds with GIPRCNT values below 10 were considered active. Activity score was based on GIPRCNT using the following formula: […]
Score is 0 for GIPRCNT values of 100 or above, 50 for GIPRCNT values of 0, and 100 for GIPRCNT values of -100.

Structure (SMILES)	growth
O=c1[nH]c2ccccc2cc1-c1nnc(Cc2ccccc2)o1	45% (inactive)
O=C(c1ccccc1)C(Cl)C(Cl)c1ccccc1 (stereo not given)	-41.3% (active)
N#CC1=C(N)n2nc(-c3ccncc3)nc2NC1c1cccc2ccccc12 (stereo not given)	100% (inactive)
Clc1ccc([I+]c2ccc(Cl)cc2Cl)c(Cl)c1	-43.4% (active)
CC/C=C\C[C@H]1C/C=C2/C(=O)C(Cl)=C[C@@H]2C/C=C\CCCC(=O)O1	-74.8% (active)
Cc1nc(Nc2cccnc2)sc1C(=O)/C=C/c1ccc(F)cc1	9.84% (active)
COc1ccc(/C(=N/O)c2cc(F)c(F)c(OC)c2F)cc1O	15.2% (inactive)
O=C(CNC(=O)c1cccc2ccccc12)Nc1ccccc1Oc1ccccc1	22.8% (inactive)
COc1cc(OC)c(C(=O)/C=C/c2ccc(C(F)(F)F)cc2)c(OC)c1	9.97% (active)
CCOC(=O)[C@H](CSSc1ncnc2cc[nH]c12)NC(=O)[C@@H](C)c1ccc2cc(OC)ccc2c1	19.3% (inactive)
COc1cc(-c2csc(NC(=O)c3cc(C(F)(F)F)cc(C(F)(F)F)c3)n2)cc(OC)c1OC	44% (inactive)
COc1ccc(/C=C/c2nc(N3CCOCC3)c3cc(F)c(F)cc3n2)cc1OC	55.5% (inactive)
NC(=O)NNC(=O)c1ccccc1	108% (inactive)
NC(=O)c1ccc2c(c1)OCO2	98% (inactive)
COc1cccc(/C=C/c2c(C(=O)O)cccc2[N+](=O)[O-])c1OC	99.7% (inactive)
O=C(Cc1n[nH]c(=O)c2ccccc12)OCc1c(Cl)cccc1Cl	86.9% (inactive)
CCc1c(C(=O)Nc2ccc3ccccc3c2)[nH]c(C)c1C(C)=O	99.5% (inactive)
COc1ncc(-c2ccc3ncnc(Nc4cccc(Cl)c4)c3c2)cc1NS(=O)(=O)C1CC1	51.1% (inactive)
O=C(CN1CCN(c2cc3c(cc2F)c(=O)c(C(=O)O)cn3C2CC2)CC1)Nc1ccc(C(=O)/C=C/c2ccccc2)cc1	41% (inactive)
Nc1c(C(=O)Nc2ccccc2)sc2nc3c(cc12)CCC3	53.1% (inactive)

Structure (SMILES)	growth
CC(C)C[C@H](NC(=O)[C@H](Cc1ccccc1)n1ccc(N2CCCCC2)cc1=O)B(O)O	6.5% (active)
COC(=O)CCCCCCN=Cc1c(O)c(O)c(C(C)C)c2cc(C)c(-c3c(C)cc4c(C(C)C)c(O)c(O)c(C=NCCCCCCC(=O)OC)c4c3O)c(O)c12	17.9% (inactive)
COc1ccc(/C=C2\C(=O)N(C(=O)c3csc(NC(C)=O)n3)N=C2C)cc1	106% (inactive)
COc1cc(Cn2c(-c3nonc3N)nc3ccccc32)ccc1C	31.2% (inactive)
CCNCc1ccncc1	100% (inactive)
CC1Cc2c(N(C)C)ncnc2N(C)c2ccc(O)cc21 (stereo not given)	63.5% (inactive)
Cc1ccccc1C(=O)c1ccccc1C(=O)O	102% (inactive)
CCC(C)NCC(=O)O (stereo not given)	105% (inactive)
Cc1ccc(-c2csc3nc(C)c(CCCl)c(=O)n23)cc1	99.2% (inactive)
CCOC(=O)CC/C(C)=N\Nc1ccc([N+](=O)[O-])cc1	57.2% (inactive)
COc1cc(NC(=O)CSc2nc3ccc(C)cc3c(=O)n2-c2ccccc2)cc(OC)c1OC	87.6% (inactive)
CCCCCCOc1ccc(C2(Cl)c3ccccc3N(C)c3ccccc32)cc1	7.18% (active)
COC(=O)c1ccc2nc(-c3cc4ccccc4n3C)n(CCCCOc3cc4c(cc3OC)C(=O)N3CCC[C@H]3C=N4)c2c1	-23% (active)
C=CCN=C1NC(=O)/C(=C/c2cc(C(C)(C)C)c(O)c(C(C)(C)C)c2)S1	63.5% (inactive)
COc1cc(Cn2c(SCC(=O)Nc3cc(OC)c(OC)c(OC)c3)nc3ccccc3c2=O)cc(OC)c1OC	91.7% (inactive)
Cc1ccc(C2=NN(c3ccc(S(=O)(=O)NC(=O)NCc4ccccc4)cc3)C(c3ccc(N(C)C)cc3)C2)c(C)c1 (stereo not given)	59.5% (inactive)
COc1cccc(-c2nc3sccn3c2-c2ccnc(NCCCNS(=O)(=O)c3ccccc3)n2)c1	75.1% (inactive)
CC(C(=O)n1cc(-c2ccccc2)c(-c2ccccc2)c1)c1ccccc1 (stereo not given)	111% (inactive)
Cc1nn(-c2ccc(Cl)cc2)c(=O)n1CCOc1ccccc1Cl	103% (inactive)
NCCSC(c1ccccc1)(c1ccccc1)c1ccccc1	19.1% (inactive)
